# Assay results reported in PubChem BioAssay AID2732 (Emory University Molecular Libraries Screening Center, 2010).
# Among all 220,000 compounds or so, about 8,200 (3.7%) were called active. The sample holds actives, similar compounds and a random draw of the others, so the mix is not that of the screen. Values without a mark were called inactive.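 Rule for the calls: active = compounds that reduced the stress-induced luciferase reporter signal by more than about 70% of percent inhibition (limit read from the data); inactive = the rest.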
# Assay: blockers of ER-stress CHOP reporter expression – cell-based, unfolded protein response, luciferase reporter, primary screen (AID 2732);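 note: 0% = tunicamycin plus vehicle and 100% = wells without tunicamycin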
# Conditions: CHO-K1 CHOP-promoter luciferase, tunicamycin-induced, 15-18 h; at 10 µM; active compounds read high
row,Structure (SMILES),inhibition
1,O=C(CC12CC3CC(CC(C3)C1)C2)Nc1ccc2c(c1)COC2=O,69.7%
2,CSc1sc(C(=O)NNC(=O)c2ccc(Cl)cc2)c2c1C=CCC2,0.19%
3,O=C(Nc1ccccc1)Nc1nc2ccccc2s1,-20.1%
4,Cc1ccc(N2C(=O)CC(Nc3cccc4ccccc34)C2=O)cc1 (stereo unspecified),74.7% (active)
5,O=C(/C=C/c1ccc(Cl)cc1)N1CCN(c2ccccc2[N+](=O)[O-])CC1,32.3%
6,CC(C)NC(=O)NNc1c(Cl)cncc1Cl,5.99%
7,CCOC(=O)C1CCN(C(=O)Nc2ccc(C)c(Cl)c2)CC1,1.94%
8,CC1=NN(C(=O)Cc2ccc(C)cc2)C(O)(c2cccnc2)C1 (stereo unspecified),73.8% (active)
9,C/C(=N/NC(=O)CC(=O)N/N=C(\C)c1ccc([N+](=O)[O-])cc1)c1ccc([N+](=O)[O-])cc1,-0.51%
10,Cc1ccc(N2C(=O)CN=C2Nc2nc(C)cc(C)n2)cc1,17%
11,O=C(NCc1ccccc1)c1ccc(CNc2c(N3CCCC3)c(=O)c2=O)cc1,3.8%
12,COc1ccc(C(CCN(Cc2ccc(OC)c(OC)c2)C(=O)CCl)c2ccccc2)cc1 (stereo unspecified),106% (active)
13,CCCn1c(C)cc(/C=C(\C#N)C(=O)OCC(=O)Nc2cc(OC)c(OC)c(OC)c2)c1C,9.36%
14,Nc1nnn(CC(=O)N/N=C/c2ccc(O)cc2)n1,-8.23%
15,C=CCNC(=S)N/N=C/c1ccc(C)s1,-20%
16,Cc1ccc2cc(/C=N/NC(=O)[C@@H]3CCCN3)c(Cl)nc2c1,13.2%
17,COc1cc(/C=C(\C#N)c2nc3c(s2)CC(C)CC3)ccc1O (stereo unspecified),93.6% (active)
18,Nc1c(Cl)cc(S(N)(=O)=O)cc1S(N)(=O)=O,4.35%
19,CC(=O)Nc1ccc(C(=O)CSc2nc3ccc(C)cc3[nH]2)cc1,37.2%
20,Cc1ccc(S(=O)(=O)N(C)C)cc1NC(=O)COC(=O)c1c(C)noc1C,22.9%
21,COc1ccc(CCNC(=O)CSc2nc(C)nc3c2oc2ccccc23)cc1OC,5.77%
22,CCOC(=O)C(=O)C1C(=O)Nc2ccccc21 (stereo unspecified),17.5%
23,CCOC(=O)c1cnc(-c2ccccc2)nc1Oc1ccc(C)cc1,16.8%
24,Cc1ccc(-c2noc(CCC(N)=O)n2)cc1,10.7%

row,Structure (SMILES),inhibition
1,N/C(=N\OC(=O)Nc1ccc(Cl)c(Cl)c1)c1ncc(C(F)(F)F)cc1Cl,87.9% (active)
2,Cc1cccc(OP(=O)(Nc2c(C)n(C)n(-c3ccccc3)c2=O)Oc2cccc(C)c2)c1,71.4% (active)
3,O=C(Nc1ncc2c(n1)CC(c1ccco1)CC2=O)c1ccc(Cl)cc1 (stereo unspecified),33.8%
4,C/C(=N\NC(=O)CC(C)C)c1c(C(F)(F)F)[nH]n(-c2nc3ccccc3s2)c1=O,-21.3%
5,COc1cccc(/C=N/NC(=O)c2cccc([N+](=O)[O-])c2)c1OS(=O)(=O)c1ccc(C)cc1,0.84%
6,Cc1ccccc1Nc1c(-c2ccccc2)nc2ncccn12,1.44%
7,O=[N+]([O-])c1cc(S(=O)(=O)CCCN2CCOCC2)ccc1F,97.8% (active)
8,CCOC(=O)C1=NN(c2ccc(Cl)cc2)/C(=C/C2=NCCc3cc(OC)c(OC)cc32)S1,-5.16%
9,CCn1c(SCC(=O)Nc2ccc3c(c2)OCCO3)nc2c(c1=O)SC(C)C2 (stereo unspecified),3.73%
10,CC1CC2C3CCC4=CC(=O)C=C[C@]4(C)[C@@]3(F)[C@@H](O)C[C@]2(C)[C@@]1(O)C(=O)CO (stereo partly specified),4.18%
11,CSc1nc(-c2ccco2)nn1C(=O)c1ccccc1Cl,78.2% (active)
12,Cc1ccc(Oc2nc(-c3ccccn3)nc3ccccc23)cc1,-40.5%
13,COc1cc(C=O)ccc1Oc1nnnn1-c1ccccc1,4.01%
14,CCOC(=O)c1c(C)[nH]c2c1-c1ccccc1C(=O)C2=O,108% (active)
15,O=C(O)CC1=C(Nc2ccccc2)C(=O)N(c2ccccc2)C1c1ccc(Cl)cc1 (stereo unspecified),8.1%
16,CC(C)(C)CN1C(=O)C(=O)NC[C@H]1Cc1cccc2ccccc12,16.9%
17,COc1cc(NC(=O)c2ccc(CNc3c(N4CCCC4)c(=O)c3=O)cc2)cc(OC)c1OC,-0.87%
18,CCCOc1ccc(Cc2c(Cl)nc(SC)nc2NC)cc1,97.5% (active)
19,CN(c1ccccc1)S(=O)(=O)c1ccc(Cl)c(C(=O)OCC(N)=O)c1,7.63%
20,O=S(=O)(NCCc1csc(-c2ccccc2)n1)c1cccnc1,10.5%
21,CCOc1ccccc1C(=O)NCCCn1ccnc1,-4.75%
22,CCOc1ccc(N=C2NC(=O)S/C2=C\c2ccc(O)cc2)cc1,64.1%
23,COC(=O)c1ccc(Oc2nc(Nc3ccc(F)cc3)nc(N3CCCC3)n2)cc1,73.6% (active)
24,CCNc1nc(Oc2ccc(C(=O)OC)cc2)nc(N2CCOCC2)n1,-6.61%

row,Structure (SMILES),inhibition
1,Cc1ccc(Oc2ccc(N)cc2)cc1,37.7%
2,C#CCOCCOCCOCCNc1nc(N2CCN(C(=O)[C@H](CCC(=O)O)n3cc(C(N)CO)nn3)CC2)nc(N2CCN(C(=O)[C@H](CCCCN)n3cc(C(N)[C@H](C)CC)nn3)CC2)n1 (stereo partly specified),-9.04%
3,C/C=C\C=C\C(=O)N1CC2(CC(c3cccc(NC(=O)/C(C)=C\C)c3)=NO2)C[C@H]1C(N)=O (stereo partly specified),-9.78%
4,Cc1cccc(N2CCN(C(=O)c3ccccc3NC(=O)C3CCCCC3C(=O)O)CC2)c1 (stereo unspecified),13.9%
5,C#CCOCCOCCOCCNc1nc(N2CCN(C(=O)[C@H](CCC(=O)O)n3cc(C(N)CO)nn3)CC2)nc(N2CCN(C(=O)[C@H](CCCCN)n3cc(C(N)CC(C)C)nn3)CC2)n1 (stereo partly specified),-22.6%
6,COC(=O)c1c(C)oc(C)c1S(=O)(=O)NCc1ccc(Cl)cc1,30.1%
7,O=c1cc(CCl)nc2scc(-c3ccccc3)n12,-35.4%
8,Nc1ccc(C(=O)OCC(=O)NC2CCS(=O)(=O)C2)cc1[N+](=O)[O-] (stereo unspecified),3.77%
9,CC1=C(C)CC2C(=O)N(c3cccc4ccccc34)C(=O)C2C1 (stereo unspecified),19.9%
10,CC1CN(c2nc(Nc3ccccc3)nc(N)c2[N+](=O)[O-])CC(C)O1 (stereo unspecified),9.58%
11,Cc1cc(C)cc(OCC(=O)O/N=C(\N)Cc2ccc([N+](=O)[O-])cc2)c1,13.5%
12,Cc1ccc(-n2ncc3c(=O)[nH]cnc32)c(C)c1,31.6%
13,O=S(=O)(Nc1ccc(OC(F)(F)F)cc1)c1cccc2nonc12,-2.82%
14,O=[N+]([O-])c1cc(Cl)cc(/C=N/NC(=S)Nc2cc(S(=O)(=O)N3CCOCC3)ccc2Cl)c1O,24.1%
15,COC(=O)C1=CN(C)C=C(C(=O)OC)C1c1ccc(Cl)cc1Cl,78.2% (active)
16,CCOC(=O)c1c(NC(=O)C2CCN(S(=O)(=O)c3ccc(Cl)cc3)CC2)sc2c1CCCC2,15.6%
17,COc1ccc(CCN2C(=O)c3[nH]nc(-c4ccccc4O)c3C2c2ccc(C)cc2)cc1OC (stereo unspecified),75.2% (active)
18,CCCN(c1ccc(C)cc1)c1nc(=O)c2cccnc2s1,12.3%
19,Brc1ccc(-c2noc(-c3ccccc3)n2)o1,26.1%
20,COC(=O)CN1C(C)=Nc2ccc(Br)cc2C1c1ccccc1 (stereo unspecified),-10.6%
21,O=C(Nc1ccc2oc(-c3ccc4ccccc4c3)nc2c1)c1cccs1,-26.2%
22,NC(=O)C1CCN(Cc2nc3c(Br)cc(Br)cc3c(=O)[nH]2)CC1,13.6%
23,FC(F)(F)c1nnc2ccc(N3CCN(c4ccccc4)CC3)nn12,49.9%
24,Cc1ccc(C(=O)Cn2cc([N+](=O)[O-])nc2C)cc1,2.6%

row,Structure (SMILES),inhibition
1,COc1cc(SC#N)ccc1N=Cc1c(C)[nH]n(-c2ccc(C)cc2)c1=O,107% (active)
2,CCN(CC)C(=O)Oc1ccc(Br)cc1C(=O)Nc1ccc(F)c(Cl)c1,-9.25%
3,Cc1nc(N)sc1N=Nc1c(C)n(C)n(-c2ccccc2)c1=O,4.59%
4,Cc1nn(CC(=O)N/N=C/c2ccc(F)cc2)c(C)c1[N+](=O)[O-],-4.46%
5,O=C(c1c(Cl)cccc1Cl)N1CCN(c2cccc3[nH]ccc23)CC1,12.1%
6,C/C(CC(=O)NC(C)c1ccccc1)=N\NC(N)=S (stereo unspecified),0.93%
7,CCOC(=O)c1sc2nc(CSc3ccccc3)[nH]c(=O)c2c1C,63.4%
8,CCOc1ccc(S(=O)(=O)n2ccnc2)c2ccccc12,4.14%
9,CCOC(=O)C1CCN(C(=O)Nc2cccc(OC)c2)CC1,6.27%
10,CCCc1ccc(-c2c(C)sc(NC(=O)c3ccnn3C)c2C#N)cc1,76.4% (active)
11,Cn1cnc([N+](=O)[O-])c1Sc1n[nH]c(N)n1,-10.3%
12,CCOC(=O)C1C(c2ccc(OC)c(OC)c2)c2c([nH][nH]c2=O)CC1(C)O (stereo unspecified),3.71%
13,COc1ccc(/C=C2\N=C3CCCN3C2=O)cc1,-36.1%
14,S=c1[nH]nc(-c2cccs2)n1/N=C/c1cn(-c2ccccc2)nc1-c1ccc(Cl)cc1,57.5%
15,CCOC(=O)c1cc(NC(=O)c2ccc(Cl)cc2)c(=O)oc1-c1ccccc1,77.2% (active)
16,Cc1nnc(SCc2ccc(C(=O)c3ccc(Cl)cc3)o2)n1-c1ccccc1,24.9%
17,CN1CCN(c2ccc(S(=O)(=O)N3CCOCC3)cc2NC(=O)CCc2ccccc2)CC1,-2.84%
18,Cc1ccc(COc2ccc(C(=O)NN)cc2)cc1,0.74%
19,Cc1ccc2nc(Nc3ccccc3O)nc(-c3ccccc3)c2c1,85.7% (active)
20,FC(F)(F)c1ccc(-n2cn[nH]c2=S)cc1,9.71%
21,CCCSc1nc2c(c(=O)[nH]c(=O)n2C)n1CCc1ccccc1,19.8%
22,CCCSc1nc2c(c(=O)n(C)c(=O)n2C)n1Cc1ccc(C)cc1,77.2% (active)
23,Cc1noc(C)c1S(=O)(=O)N1CCCC(C(=O)Nc2nccs2)C1 (stereo unspecified),11.8%
24,COc1ccc(S(=O)(=O)Nc2ccc(O)c(Sc3nc4ccccc4s3)c2)cc1,13.3%
